In all, about 340,000 compounds went through this assay and about 1,000 (0.29%) were called active. The list comes from a sample in which actives are over-represented; it also holds similar structures and randomly drawn compounds. Unmarked numbers belong to inactive results.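 The calls were made as follows: active = mean replicate activation score at least 90 and every replicate individually at or above 90; inconclusive = only one of the two criteria met; inactive = neither criterion met.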
Assay: miR-122 Renilla sensor signal increase in Huh7, primary screen, miR-122 inhibitor project, cell-based, single point, plate reader (AID 602342);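 also: higher luciferase means less miR-122 activity so hits act as miR-122 inhibitors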
Conditions: Huh7 miR-122 Renilla luciferase sensor, 48 h, stronger effect = higher value, neutral wells = 0, positive control = 100; at 16.7 µM unless noted

Structure (SMILES) | activation (reporter increase)
Cc1noc(C)c1S(=O)(=O)Nc1ccc(C(=O)O)cc1 | 0.153% [at 12.5 µM]
O=C(CN1CCOCC1)Nc1c(Cl)cc(Cl)cc1Cl | -6.99% [at 12.5 µM]
CNC(=O)C[C@@H]1CC[C@@H]2[C@H](COC[C@H](O)CN2Cc2ccc(C(F)(F)F)cc2)O1 | 1.05%
O=C(NN=Cc1ccccc1)c1ccccc1 | -2.03% [at 12.5 µM]
CC(=O)N1CC[C@@H]2[C@@H](CO)N(C)c3ccc(-c4ccc(C#N)cc4)cc3[C@@H]21 | -2.99%
COc1ccc(S(=O)(=O)Nc2cccc3c2O[C@H](CN(C)Cc2ccc4c(c2)OCO4)[C@H](C)CN([C@@H](C)CO)C3=O)cc1 | 2.28%
Cn1cnc([N+](=O)[O-])c1Sc1ccccc1 | 217% [at 12.5 µM] (active)
CCOc1ccc(C)cc1S(=O)(=O)NC1CCCCCC1 | 67.9% [at 12.5 µM]
C[C@@H]1CN([C@@H](C)CO)S(=O)(=O)c2ccc(-c3cccc(C(=O)N(C)C)c3)cc2O[C@@H]1CN(C)C(=O)Nc1ccccc1 | 18.2%
NC(=O)c1cc(S(=O)(=O)NCCCc2ccco2)cs1 | 2.02% [at 12.5 µM]
Cc1noc(C)c1S(=O)(=O)NCCc1ccc(S(N)(=O)=O)cc1 | -7.32% [at 12.5 µM]
C[C@H](CO)N1C[C@H](C)[C@H](CN(C)Cc2ccc(C(=O)O)cc2)Oc2c(NC(=O)C3CCOCC3)cccc2C1=O | -5.1%
O=C(/C=C/c1ccc2c(c1)OCCO2)c1ccc(O)cc1 | 7.01% [at 12.5 µM]
CC1=C(C)CC(C(=O)NNC(=O)c2ccccc2O)C(C(=O)O)C1 (centres undefined) | 151% [at 12.5 µM] (active)
C[C@@H]1CN([C@H](C)CO)C(=O)c2cc(NC(=O)NC3CCCCC3)ccc2O[C@@H](C)CCCCO[C@H]1CN(C)S(C)(=O)=O | -11.1%
O=C(NNC(=O)c1cc(S(=O)(=O)N2CCCCC2)ccc1Cl)c1ccccc1O | -7.51% [at 12.5 µM]
Cc1c(C)c(C)c(S(=O)(=O)NCCc2ccccn2)c(C)c1C | 107% [at 12.5 µM] (active)
CCCNc1ncnc2sc(C)c(C)c12 | 122% [at 12.5 µM] (active)
OC[C@@H]1[C@H](c2ccc(C#CC3CC3)cc2)[C@@H]2CN(CCC(F)(F)F)CCCCN12 | 12.9%

Reference: PubChem BioAssay AID602342 (Broad Institute, 2012)
